# Data reported in PubChem BioAssay (NCATS).
# “And” between values parts separate entries of the source, which are not always exact repeats. Identical values can stand only once. Values without a mark were called inactive. Results filed as inconclusive are left out. The source made the active and inactive calls. Unless noted, calls come from the whole dose curve; as a rule, active = well fitted curve in the direction sought with a large enough effect; inconclusive = small, poorly fitted or top-dose-only effect, or another doubt; inactive = no such curve, though single readings can be large; an effect the other way counts as inactive or inconclusive. Where a SMILES comes first, the peptide text is derived from it. Bridges are numbered along the chain shown (N, C = ends). [ ]: non-standard residue; d: D form. Orn = NCCC[C@H](N)C(=O)O; Mpa = O=C(O)CCS
# Key:
# [1] = Drug repurposing screens with cells derived from glioblastoma tumor samples (AID 1345199); conditions: GBM patient neurospheres viability, ATP luminescence, 48 h; note: nearly all actives have a fitted effect of over 40% in size; note: potency is the fitted concentration of half-maximal effect; for activity, negative = cell killing: % is set by controls: 0 for no effect and ±100 for the full control effect
# Procedure, shortened: (§1)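 Primary testing used CD133+ neurospheres from four GBM patients, seven concentrations, 48 h exposure and ATP-based viability; confirmation added three slower-growing patient lines.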
# astro = control astrocytes; experiment: as above; conditions: viability, ATP luminescence, 48 h; series mostly up to 45.9 µM
# Procedure, shortened: as §1
# [2] = qHTS assay to identify inhibitors of the type 1 interferon - major histocompatibility complex class I in skeletal muscle: Counter screen cell viability and HiBit confirmation (AID 1347412); conditions: iHSKM muscle cells + IFN-b, HiBiT or CellTiter-Glo, 24 h; for activity change, negative = inhibition: at 45.9 µM (top of the series); note: potency is the fitted concentration of half-maximal effect; for activity change, negative = inhibition: % is set by controls: 0 for no effect and ±100 for the full control effect; for all read-outs here: nearly all actives have a fitted effect of over 60% in size
# Procedure, shortened: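 Duplicate plates, pinned identically: one read for HiBiT-tagged endogenous HLA-B luminescence, the other for ATP-content viability via CellTiter Glo. Cells were genome-engineered human myoblasts given 4 ng/ml IFN-b; compounds 12-pt, 1:3 from 46 uM final; 24 hr exposure.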
# [3] = molecular target: Nuclear receptor subfamily 1 group I member 2 (Rattus norvegicus) (UniProt Q9R1A7); experiment: qHTS assay for small molecule activators of the rat pregnane X receptor (rPXR) signaling pathway (AID 651751; call rule not given here; note: 0% is about no effect); conditions: rPXR reporter cells, luciferase (One-Glo), 24 h
# Nuclear receptor subfamily 1 group I member 2 (Rattus norvegicus), sequence (Q9R1A7 whole entry, looked up): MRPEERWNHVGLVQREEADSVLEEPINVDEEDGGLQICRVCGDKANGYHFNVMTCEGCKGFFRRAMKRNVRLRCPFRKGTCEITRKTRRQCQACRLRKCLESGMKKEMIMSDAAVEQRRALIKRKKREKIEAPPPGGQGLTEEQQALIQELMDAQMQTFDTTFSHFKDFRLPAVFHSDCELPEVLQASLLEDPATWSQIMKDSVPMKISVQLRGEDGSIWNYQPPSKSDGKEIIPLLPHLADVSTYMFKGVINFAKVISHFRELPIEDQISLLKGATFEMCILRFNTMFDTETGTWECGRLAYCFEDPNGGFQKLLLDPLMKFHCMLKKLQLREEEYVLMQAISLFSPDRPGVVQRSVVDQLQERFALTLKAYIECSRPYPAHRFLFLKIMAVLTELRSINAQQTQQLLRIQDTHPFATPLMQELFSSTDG
# [4] = qHTS assay for small molecule activators of the human pregnane X receptor (PXR) signaling pathway (AID 720659; call rule not given here; note: 0% is about no effect); conditions: DPX-2 HepG2 CYP3A4-luciferase, 24 h; series mostly up to 92.3 µM
# [5] = at 45.9 µM (top of the series), tumour line B
# [6] = at 45.9 µM (top of the series), tumour line D
# [7] = at 46.1 µM (top of the series), tumour line C
smiles,measurement,setting,value
CO[C@H]1[C@@H](O)[C@H](N)[C@@H](O[C@H]2O[C@H]([C@H](C)N)CC[C@H]2N)[C@H](O)[C@@H]1N(C)C(=O)CN,"activity, negative = cell killing",[1]; [5],-11.8%
same,"activity, negative = cell killing",[1]; [6],-4.2%
same,"activity, negative = cell killing",[1]; [7],-7.2%
same,Potency,astro,inactive
O=P(O)(O)C(O)(Cc1cnc2ccccn12)P(=O)(O)O,"activity, negative = cell killing",[1]; [5],-3.54%
same,"activity, negative = cell killing",[1]; [6],2.92%
same,"activity, negative = cell killing","[1]; at 46 µM (top of the series), tumour line A",-12.2%
same,"activity, negative = cell killing",[1]; [7],2.63%
same,Potency,astro,inactive
CCOC(=O)COc1ccc2c(C)c(CCN(CC)CC)c(=O)oc2c1,"activity, negative = cell killing",[1]; [5],4.06%
same,"activity, negative = cell killing",[1]; [6],5.03%
same,"activity, negative = cell killing",[1]; [7],-14.9%
same,Potency,[1]; tumour line A,12.6 µM (active)
same,Potency,astro,inactive
CC(=O)OC[C@H]1O[C@@H](O[C@H]2[C@H](O)[C@@H](OC(=O)c3ccccc3C(=O)O)[C@H](O)O[C@@H]2COC(C)=O)[C@H](O)[C@@H](OC(=O)c2ccccc2C(=O)O)[C@@H]1O,"activity, negative = cell killing",[1]; [5],-10.5%
same,"activity, negative = cell killing",[1]; [6],-4.26%
same,"activity, negative = cell killing",[1]; [7],6.79%
same,Potency,astro,inactive
C=C1C(=C/C=C2\CCC[C@]3(C)[C@@H]([C@H](C)CCCC(C)(C)O)CC[C@@H]23)C[C@@H](O)C[C@@H]1O,"activity, negative = cell killing",[1]; [5],-26.6%
same,Potency,[1]; tumour line A,17.8 µM (active)
same,Potency,[1]; tumour line D,20 µM (active)
same,Potency,astro,22.4 µM (active)
CC(C)(C)NC(=O)[C@H]1CC[C@H]2[C@@H]3CC=C4C=C(C(=O)O)CC[C@]4(C)[C@H]3CC[C@]12C,"activity, negative = cell killing",[1]; [5],-3.87%
same,"activity, negative = cell killing",[1]; [6],0.505%
same,"activity, negative = cell killing",[1]; [7],-11%
same,Potency,astro,inactive
C=CCNC1=C2C[C@@H](C)C[C@H](OC)[C@H](O)[C@@H](C)/C=C(\C)[C@H](OC(N)=O)[C@@H](OC)/C=C\C=C(/C)C(=O)NC(=CC1=O)C2=O,Potency,astro,1.26 µM (active)
same,Potency,[2]; HiBiT,0.0701 µM (active)
COc1ccc(CNc2nc(N(CCO)CCO)nc3c2ncn3C(C)C)cc1,Potency,[2]; HiBiT,5.57 µM (active)
same,"activity change, negative = inhibition",[2]; Viability,13%
COC(=O)C[C@](O)(CCCC(C)(C)O)C(=O)O[C@@H]1C(OC)=CC23CCCN2CCc2cc4c(cc2[C@H]13)OCO4 (some centres undefined),Potency,astro,1.12 µM (active)
COC1=C(C(=O)O)N2C(=O)[C@@H](NC(=O)[C@H](N)C3=CCC=CC3)[C@H]2SC1,"activity, negative = cell killing",[1]; [5],-9.93%
same,"activity, negative = cell killing",[1]; [6],-11%
same,"activity, negative = cell killing",[1]; [7],6.55%
same,Potency,astro,inactive
CC(CC(c1ccccc1)c1ccccc1)NC(C)(C)C (centres undefined),Potency,astro,inactive
CON=C1C[C@]2(C[C@@H]3C[C@@H](C/C=C(\C)C[C@@H](C)/C=C/C=C4\CO[C@@H]5[C@H](O)C(C)=C[C@@H](C(=O)O3)[C@]45O)O2)O[C@H](/C(C)=C/C(C)C)[C@H]1C,Potency,astro,17.8 µM (active) and 20 µM (active)
OC(CN1CCCCC1)c1cc(-c2ccccc2)on1 (centres undefined),"activity, negative = cell killing",[1]; [5],-15.5%
same,"activity, negative = cell killing",[1]; [6],-0.851%
same,"activity, negative = cell killing",[1]; [7],5.87%
same,Potency,astro,inactive
COc1cccc(OCCCN)c1-c1cc(Nc2cnc(C#N)cn2)n[nH]1,Potency,[2]; HiBiT,15.7 µM (active)
same,Potency,[2]; Viability,17.6 µM (active)
CCN(CC)c1ccc(C(=C2C=CC(=[N+](CC)CC)C=C2)c2ccccc2)cc1,Potency,astro,2 µM (active)
COC(=O)Nc1cc(Nc2cc(NC3CC3)c3ncc(C#N)n3n2)c(Cl)c(N2CCN(C)CC2)c1,Potency,[2]; HiBiT,7.01 µM (active)
same,Potency,[2]; Viability,17.6 µM (active)
O=C(Nc1ccc(/C=C/c2ccc(NC(=O)c3cc(S(=O)(=O)O)c4cccnc4c3O)cc2S(=O)(=O)O)c(S(=O)(=O)O)c1)c1cc(S(=O)(=O)O)c2cccnc2c1O,"activity, negative = cell killing",[1]; [5],-15.1%
same,"activity, negative = cell killing",[1]; [6],6.57%
same,"activity, negative = cell killing",[1]; [7],-10.9%
same,Potency,astro,inactive
CC#CCC(C)[C@H](O)/C=C/[C@@H]1[C@H]2c3cccc(CCCC(=O)O)c3O[C@H]2C[C@H]1O (some centres undefined),"activity, negative = cell killing",[1]; [5],-5.83%
same,"activity, negative = cell killing",[1]; [6],2.53%
same,"activity, negative = cell killing",[1]; [7],-26.2%
same,Potency,astro,inactive
CCCCOC(=O)C(=O)Nc1cccc(-c2nn[nH]n2)c1,"activity, negative = cell killing",[1]; [5],-12.5%
same,"activity, negative = cell killing",[1]; [6],2.48%
same,"activity, negative = cell killing",[1]; [7],-2.11%
same,Potency,astro,inactive
CCC(c1ccccc1)c1noc(CCN(CC)CC)n1 (centres undefined),"activity, negative = cell killing",[1]; [5],-14.3%
same,"activity, negative = cell killing",[1]; [6],-10.2%
same,"activity, negative = cell killing",[1]; [7],-2.54%
same,Potency,astro,inactive
COC(C)=O,"activity, negative = cell killing",[1]; [5],-2.89%
same,"activity, negative = cell killing",[1]; [6],6.97%
same,"activity, negative = cell killing",[1]; [7],7.29%
same,Potency,astro,inactive
same,max response,[3],5.57%
same,outcome,[4],inactive
COc1cc([C@@H]2c3cc4c(cc3C(O[C@@H]3O[C@@H]5COC(c6cccs6)O[C@H]5[C@H](O)[C@H]3O)C3COC(=O)[C@@H]32)OCO4)cc(OC)c1O (some centres undefined),Potency,astro,12.6 µM (active)
O=P(O)(O)OC(Cn1cncn1)(Cn1cncn1)c1ccc(F)cc1F,"activity, negative = cell killing",[1]; [5],-3.57%
same,"activity, negative = cell killing",[1]; [6],-9.38%
same,"activity, negative = cell killing",[1]; [7],14%
same,Potency,astro,inactive
CC(=O)O[C@H]1CC[C@@]2(C)C(=CC[C@H]3[C@@H]4CC[C@H](C(C)=O)[C@@]4(C)CC[C@@H]32)C1,"activity, negative = cell killing",[1]; [5],-9.15%
same,"activity, negative = cell killing",[1]; [6],-28.1%
same,"activity, negative = cell killing",[1]; [7],-12%
same,Potency,astro,inactive
CCOc1ccc(C[C@H]2NC(=O)CCSSC[C@@H](C(=O)N3CCC[C@H]3C(=O)N[C@@H](CCCN)C(=O)NCC(N)=O)NC(=O)[C@H](CC(N)=O)NC(=O)[C@H]([C@@H](C)O)NC(=O)[C@H]([C@@H](C)CC)NC2=O)cc1 ([Mpa][dY](Et)ITNCP[Orn]G-NH2; disulfide 1-6),"activity, negative = cell killing",[1]; [5],-9.93%
same,"activity, negative = cell killing",[1]; [6],-4.59%
same,"activity, negative = cell killing",[1]; [7],3.43%
same,Potency,astro,inactive
CCNC(=O)C#Cc1ccc2c(C(=Nc3ccc(CN(C)C)cc3)c3ccccc3)c(O)[nH]c2c1,Potency,[2]; HiBiT,17.6 µM (active)
same,Potency,[2]; Viability,9.91 µM (active)
Cc1sc2c(c1C)C(c1ccc(Cl)cc1)=N[C@@H](CC(=O)Nc1ccc(OCCOCCOCCOCCNc3cccc4c3C(=O)N(C3CCC(=O)NC3=O)C4=O)cc1)c1nnc(C)n1-2 (some centres undefined),"activity change, negative = inhibition",[2]; Viability,0.552%
